High-throughput results as filed in PubChem BioAssay.
CHO-K1 Ca antag – nonselective inhibitor or artifact in parental CHO-K1 cells; ATP-induced calcium, Fluo-8 fluorescence; inhibition, % at 3 µM; 360,000 compounds, 0.6% hits; AID 602250;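 active = inhibition above a per-plate cutoff, the plate's mean sample inhibition plus 3 SD, cut at about 24% in these data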;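 also: 0% = DMSO plus EC80 ATP and 100% = DMSO alone without ATP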
M1 PAM parental – nonselective calcium activators in parental CHO-K1 cells, primary screen, counter-screen for M1 PAM project, cell-based, Fluo-8 calcium fluorescence, full deck, 1536-well | AID 602247, 2012 | activation, % at 3 µM | ATP EC20; 0% at ATP EC20, 100% at ATP max | 360,000 compounds, 0.02% hits;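 active = activation above the run cutoff, the mean activation of all test compounds plus 3 SD, cut at about 40% in these data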;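 also: peak over basal fluorescence ratio in a 140 s read after ATP addition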
M1 PAM – human M1 muscarinic receptor positive allosteric modulators, primary screen, CHO-K1 cells, Fluo-8 calcium fluorescence, 1536-well | CHO-K1 hM1, ACh EC20; 0% = ACh EC20, 100% = maximal ACh | AID 588819, 2011 | activation, % at 3 µM | 360,000 compounds, 0.088% hits; in the data active = activation above about 19%, passing the limit was not always enough
Target sequence (P11229 whole entry, looked up): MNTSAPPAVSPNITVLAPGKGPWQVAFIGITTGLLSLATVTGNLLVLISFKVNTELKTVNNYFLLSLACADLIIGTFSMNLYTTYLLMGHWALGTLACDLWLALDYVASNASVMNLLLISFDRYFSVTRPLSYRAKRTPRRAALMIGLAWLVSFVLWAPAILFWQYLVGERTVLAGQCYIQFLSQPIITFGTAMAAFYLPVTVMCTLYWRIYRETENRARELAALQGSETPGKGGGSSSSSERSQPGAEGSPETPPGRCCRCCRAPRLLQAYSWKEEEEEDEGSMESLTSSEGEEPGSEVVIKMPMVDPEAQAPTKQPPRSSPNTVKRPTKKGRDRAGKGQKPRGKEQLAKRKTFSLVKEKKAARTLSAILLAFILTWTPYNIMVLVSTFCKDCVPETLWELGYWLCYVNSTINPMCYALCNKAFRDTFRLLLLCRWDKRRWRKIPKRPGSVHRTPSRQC
M1 ag – human M1 muscarinic receptor agonists, primary screen, Fluo-8 calcium fluorescence, CHO-K1 cells, HTS. Muscarinic acetylcholine receptor M1 (Homo sapiens), P11229. CHO-K1 hM1, agonist mode; 0% DMSO, 100% acetylcholine EC100. activation, % at 3 µM. 360,000 compounds, 0.33% hits. AID 588814, 2011;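 active = activation above the run's mean compound activation plus 3 SD, cut at about 16% in these data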;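 also: peak over basal fluorescence ratio within a 140 s kinetic read after compound addition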
CHRM1 antagonist – human M1 muscarinic receptor antagonists, primary screen, CHO-K1 cells, Fluo-8 calcium fluorescence, 1536-well | inhibition, % at 3 µM | AID 588852, 2011 | Muscarinic acetylcholine receptor M1 (Homo sapiens), P11229 | 360,000 compounds, 1.3% hits | CHO-K1 hM1, ACh EC80 antagonist;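 active = percent inhibition above its own plate's cutoff, namely the mean of that plate's compound wells plus 3 SD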;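 also: peak over basal fluorescence ratio during 140 s after agonist addition; 0% = ACh EC80 plus DMSO and 100% = DMSO alone without agonist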
M1 ag parental – counter-screen for M1 agonists: effect in parental CHO-K1 cells | Fluo-8 calcium fluorescence; scaled to maximal ATP response, vehicle zero | activation, % at 3 µM | 360,000 compounds, 0.48% hits | AID 602248, 2012; in the data active = activation above about 15%;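 also: untransfected CHO-K1 host cells lacking M1 receptor as counterscreen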
* hit, by the source's call. This is a sample that favours compounds with a hit; in the whole collection about 2.3% have one here.

SMILES | CHO-K1 Ca antag | M1 PAM parental | M1 PAM | M1 ag | CHRM1 antagonist | M1 ag parental
CCOC(=O)C1CCCN(Cc2nc(N)nc(Nc3ccc(Cl)cc3)n2)C1 (configuration not stated) | 15.9 | -2.0 | 3.0 | 37.0* | -33.2 | 0.3
COc1ccc(/C=C/C(=O)NCCCN2CCCC2)cc1 | -2.0 | 3.7 | -15.5 | -8.2 | 41.1* | 6.5
CCCS(=O)(=O)N1CCN(Cc2ccccc2C(F)(F)F)CC1 | -3.7 | -2.2 | 7.5 | -3.6 | 2.0 | -0.5
Cc1cccc(OC(C)C(=O)Nc2nc(-c3ccncc3)cs2)c1 (configuration not stated) | 1.8 | -16.9 | -0.7 | -3.2 | 4.3 | 0.1
CC1C(=O)N(Cc2cn(Cc3ccco3)nn2)CCS(=O)(=O)N1Cc1ccc(-c2ccc(Cl)cc2)cc1 (configuration not stated) | 28.2* | -11.0 | -1.1 | -5.2 | -3.6 | -0.1
COc1ccc(OCC(=O)N/N=C2/C=C(C)CC2)cc1 | -10.0 | 22.6 | 4.5 | -8.4 | -2.8 | 1.3
Cc1ccc(/C=C/c2onc(C)c2S(=O)(=O)N2CCC(C(=O)N3CCCCC3)CC2)cc1 | -10.7 | 26.1 | 11.7 | -4.4 | -16.9 | 0.5
CC1(c2cccc3ccccc23)NC(=O)N(CC(=O)NC2CCS(=O)(=O)C2)C1=O (configuration not stated) | -0.7 | 1.9 | 9.6 | -2.2 | 0.9 | 0.3
O=C1NC[C@H](c2ccccc2)OC(=O)[C@@H](Cc2ccc(F)cc2)C/C=C\C[C@H]1CC(=O)N(CCO)Cc1ccccc1 | -5.9 | 2.4 | -14.4 | -1.8 | 34.1* | 11.7
O=C(NCc1ccncc1)c1ccc(S(=O)(=O)Nc2ccccc2)cc1 | -10.5 | -6.8 | 3.4 | -3.2 | -3.6 | 1.2
O=C(NCCc1c[nH]c2ccccc12)C(=O)NCC1OCCCN1S(=O)(=O)c1cccs1 (configuration not stated) | -1.2 | 5.6 | -4.0 | -5.5 | 1.8 | 6.8
COc1cccc2cc(C(=O)C3=C(O)C(=O)N(CCN4CCOCC4)C3c3cccc(Cl)c3)oc12 (configuration not stated) | 27.4* | 7.7 | 18.1 | 5.2 | -11.2 | -0.5
CCOC(=O)N1CCN(C(=O)c2ccc(OCC)c(OCC)c2)CC1 | 37.3* | -8.8 | -4.6 | -3.4 | -5.1 | -0.1
CCOC(=O)NNC(=O)C1CCC(C)CC1 (configuration not stated) | 5.7 | 9.4 | 11.6 | -3.4 | -11.2 | 19.3*
COc1ccccc1NS(=O)(=O)c1ccc(C)c(C(=O)NCCCN2CCCC2=O)c1 | 30.5* | -3.1 | 13.6 | 3.0 | -0.1 | -0.5
Cc1ccc(Sc2ccc(NC(=O)CCN3C(=O)NC4(CCCC4)C3=O)cc2)c(C)c1 | 2.6 | 15.7 | -14.0 | -4.9 | 35.0* | 3.8
COc1ccc2cc(OCC(=O)NNC(=O)Nc3ccc(F)cc3)ccc2c1 | 17.9 | 13.7 | 11.4 | 2.4 | -5.5 | 1.1
CCOc1cc(CNCCSc2nnnn2C)cc(Br)c1OCc1ccccc1 | 16.8 | -6.6 | -7.2 | -1.3 | 29.1* | 1.2
CCCCNc1cc(C)nc(NCc2ccccc2)n1 | 25.9* | -0.4 | -9.8 | 2.9 | 30.0* | 9.5
C=CCNC(=O)c1oc2ccc(S(=O)(=O)N3CCC4(CC3)OCCO4)cc2c1C | -7.0 | 3.8 | 2.9 | 0.2 | -0.3 | 1.3
Cc1ccc(C(C(=O)NCc2ccc(F)cc2)N(Cc2ccco2)C(=O)c2snc(C(N)=O)c2N)o1 (configuration not stated) | 8.9 | 0.8 | -16.4 | -0.6 | 34.8* | 7.8
Cn1c(CO)cnc1S(=O)(=O)Cc1c(Cl)cccc1Cl | -0.8 | -5.5 | 13.5 | 2.0 | -15.7 | 5.2
O=c1c2ccccc2nc(COc2ccccc2)n1/N=C/c1cn[nH]c1-c1ccccc1 | 3.6 | 14.3 | -10.3 | -3.6 | 28.4* | 4.9
Cc1cc(NS(=O)(=O)c2c(C)c(C)cc(C)c2C)no1 | -6.3 | 10.9 | 1.7 | -2.3 | 3.4 | 0.3
O=C(c1ccc([N+](=O)[O-])o1)N1CCN(c2nc3c(F)cc(F)cc3s2)CC1 | 23.8* | -9.9 | -5.9 | -3.6 | 4.8 | 1.8
SMILES | CHO-K1 Ca antag | M1 PAM parental | M1 PAM | M1 ag | CHRM1 antagonist | M1 ag parental
O=C(COC(=O)Cc1ccc(F)cc1)NC1CCS(=O)(=O)C1 (configuration not stated) | -1.1 | -6.9 | 5.4 | 0.6 | -8.3 | 0.6
COC(=O)c1ccc2nccnc2c1 | -10.3 | 22.7 | -4.5 | -1.2 | 11.7 | 0.0
CCc1noc(C)c1C(=O)Nc1nnc(C(CC)CC)s1 | -14.5 | 0.6 | 14.3 | 0.4 | -6.0 | 0.0
OC(COC(c1ccc(F)cc1)c1ccc(F)cc1)CN1CCCC(C(F)(F)F)C1 (configuration not stated) | -9.5 | -10.7 | 4.4 | -2.4 | -12.5 | -0.7
Nc1ncnc2c1ncn2[C@@H]1O[C@H](CO)C[C@H]1O | 24.2* | -4.5 | 1.0 | -2.2 | -19.5 | -0.7
CCN(CC(=O)Nc1ccc(S(=O)(=O)N2CCCC2)cc1)Cc1ccccc1 | -0.6 | 6.0 | -23.0 | -5.8 | 45.3* | 1.8
CC(Oc1ccc(C(=O)c2ccccc2)cc1)C(=O)Nc1ccc(S(N)(=O)=O)cc1 (configuration not stated) | 0.3 | 23.4 | 1.4 | 13.8 | 4.6 | 17.5*
Cc1ccc(C2CC(=O)c3cnc(N4CCN(c5ccccc5)CC4)nc3C2)cc1 (configuration not stated) | -3.1 | 18.3 | 5.8 | -4.6 | 0.2 | 2.3
Cc1[nH]nc(-c2ccc(OCc3cnn(-c4ccccc4)c3)cc2O)c1Oc1ccc(F)cc1 | -14.8 | 16.5 | 5.6 | -1.4 | -8.8 | 0.4
CC1CCN(S(=O)(=O)c2ccc(NC(=O)CN3CCCC3)cc2)CC1 | -21.7 | -8.4 | 8.4 | -2.7 | -1.4 | 4.3
CN1CCN(S(=O)(=O)c2cccc(C(=O)N(Cc3nnc(-c4ccccc4Cl)o3)C3CC3)c2)CC1 | 4.0 | -2.5 | 4.7 | -0.9 | -7.5 | 16.9*
O=C(/C(=C/c1ccc(Cl)cc1)c1nc2ccccc2[nH]1)c1cccs1 | -10.8 | 4.5 | -36.3 | -11.4 | 94.4* | 1.8
Cc1cccc(C(=O)NN2C(=O)C3C(c4ccccc4)C=CC(c4ccccc4)C3C2=O)c1 (configuration not stated) | 1.2 | 15.5 | -22.0 | 3.4 | 89.1* | 1.8
Cc1ccc(S(=O)(=O)NCc2ccc(C(=O)NCCN(Cc3ccccc3)C(C)C)cc2)cc1 | -6.2 | 8.0 | -23.3 | -5.5 | 68.1* | 5.6
OC(CN1CCOCC1)Cn1c(-c2cccc(Cl)c2)nc2ccccc21 (configuration not stated) | 27.8* | -9.5 | 3.2 | -2.7 | 1.9 | 0.1
Cc1occc1C(=O)NNC(=O)Nc1ccc(Cl)c(Cl)c1 | -11.5 | 10.2 | 7.3 | -4.3 | -9.6 | 0.6
